# Experimental data reported in PubChem BioAssay AID777 (Sanford-Burnham Center for Chemical Genomics, 2007).
# Out of some 96,000 compounds screened, about 19,000 (20%) were called active.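 How the source made its calls: active means blocking of liver enzyme CYP2C9 beyond about 50% at 5 µM (limit read from the data); inactive means the rest.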 A selection follows.
# Biological target: Cytochrome P450 2C9 (Homo sapiens) (UniProt P11712)
# Experiment: blockers of cytochrome P450 2C9 activity – biochemical, luminescence, ADME assay, primary screen (AID 777)
# Settings: CYP2C9 Supersomes, luciferin-H conversion, at 5 µM, stronger effect = higher value
# Chain of Cytochrome P450 2C9 (Homo sapiens) (P11712 whole entry, looked up): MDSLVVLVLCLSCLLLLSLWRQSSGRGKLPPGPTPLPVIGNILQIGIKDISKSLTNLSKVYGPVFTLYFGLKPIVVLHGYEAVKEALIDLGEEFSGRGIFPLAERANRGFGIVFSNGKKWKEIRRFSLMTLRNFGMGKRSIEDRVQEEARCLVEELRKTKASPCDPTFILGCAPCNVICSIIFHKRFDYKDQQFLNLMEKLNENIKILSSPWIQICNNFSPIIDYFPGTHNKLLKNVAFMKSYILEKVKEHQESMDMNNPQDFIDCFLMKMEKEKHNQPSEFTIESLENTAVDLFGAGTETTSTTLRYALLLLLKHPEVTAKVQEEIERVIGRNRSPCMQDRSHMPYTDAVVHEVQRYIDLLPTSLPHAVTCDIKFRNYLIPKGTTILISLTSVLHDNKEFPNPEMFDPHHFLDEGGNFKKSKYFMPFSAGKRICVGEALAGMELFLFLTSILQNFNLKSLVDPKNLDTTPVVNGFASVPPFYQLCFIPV
row,SMILES,inhibition
1,C=CCn1c(CSc2nc3ccccc3s2)nnc1SCC(=O)NCc1ccco1,24.7% (inactive)
2,CC(CCO)Nc1nc2c([nH]1)c(=O)n(C)c(=O)n2C (centres undefined),19.8% (inactive)
3,O=C(Nc1c2c(nn1-c1ccc(F)cc1)CS(=O)C2)C12CC3CC(CC(C3)C1)C2 (centres undefined),14.4% (inactive)
4,O=C(Nc1cccnc1)c1noc2c1CCCCC2,33.5% (inactive)
5,COC(=O)CN1C(C)=Nc2ccc(Br)cc2C1c1ccccc1 (centres undefined),-8.5% (inactive)
6,Cc1n[nH]c(=O)n1-c1ccc(Oc2ccccc2)cc1,0.7% (inactive)
7,CC12CCC(C(=O)N3CCN(c4ncccn4)CC3)(c3nc4ccccc4nc31)C2(C)C (centres undefined),51.5% (active)
8,Clc1ccc(-c2cc(COc3ccccc3)no2)cc1Cl,-0.8% (inactive)
9,c1csc(CN2CCN(Cc3cccs3)C2c2cccs2)c1,-9% (inactive)
10,CC(C)C(=O)N1c2ccccc2NC2=C(C(=O)CCC2)C1c1ccc(N(C)C)cc1 (centres undefined),16.8% (inactive)
11,CCOc1ccc(NC(=O)N(CC(C)C)CC(C)C)cc1,6.8% (inactive)
12,COC(=O)c1ccc(CSc2nc3ccccc3c(=O)n2-c2cccc(OC)c2)o1,100% (active)
13,COCn1c(COc2ccccc2)nc2ccccc21,43.7% (inactive)
14,O=C(Cn1c(-c2ccc(Cl)cc2)noc1=O)N1CCN(c2ccccc2F)CC1,1.4% (inactive)
15,CC1(c2ccccc2Cl)NC(=O)N(CC(=O)NC(=O)NCc2ccco2)C1=O (centres undefined),67.6% (active)
16,CN(C)S(=O)(=O)c1ccc(N2CCCC2)c(C(=O)NCc2ccccc2)c1,59.9% (active)
17,c1cnc(NC2C3CC4CC(C3)CC2C4)nc1 (centres undefined),25.9% (inactive)
18,CCOC(=O)N1CCC(NC(=O)COc2cc(=O)n(C)c3ccccc23)CC1,-30.2% (inactive)
19,CC1(C)Cc2cccc(OCC(N)=O)c2O1,-6.4% (inactive)
20,Nn1c(Cc2cccc3ccccc23)nnc1SCC(=O)N1CC(=O)Nc2ccccc21,-64.6% (inactive)
21,Cc1ccc(S(=O)(=O)n2nc(OC(=O)C(C)(C)C)cc2N)cc1,50.4% (active)
22,CCCCN(CC)C(=O)CN(C)S(=O)(=O)c1cccc2nsnc12,16.6% (inactive)
23,CCOC(=O)C1CN(S(=O)(=O)c2ccc(F)cc2)C1,8.2% (inactive)
24,COc1ccc(Cc2nnnn2CC(=O)O)cc1,-11.9% (inactive)
25,COC(=O)c1ccc2c(=O)n(CC3CCCO3)c(=S)[nH]c2c1 (centres undefined),6.5% (inactive)

row,SMILES,inhibition
1,COc1ccc(-n2ncc3c(N4CCc5ccccc54)ncnc32)cc1,-29.5% (inactive)
2,COc1ccc(CCN=C2SCC(=O)N2C)cc1OC,15.5% (inactive)
3,Cn1c(=O)[nH]c(=O)c2c1nc(CN(Cc1ccccc1)Cc1ccccc1)n2CCN1CCOCC1,7.6% (inactive)
4,CCOc1ccc(CN(Cc2ccco2)S(=O)(=O)c2ccc(-n3cnnn3)c(OC)c2)cc1,65.1% (active)
5,CCn1c(C)nc2c1C(=O)c1ccccc1C2=O,-0.9% (inactive)
6,CCOC(=O)Cn1c(-c2cccnc2Cl)nc2ccccc21,10.6% (inactive)
7,COc1ccc2[nH]c(=O)c(CN(Cc3nnnn3CCc3ccccc3)CC3CCCO3)cc2c1 (centres undefined),68% (active)
8,O=C(COc1ccc(/C=N/NS(=O)(=O)c2ccccc2)cc1)NCCc1ccccc1,5.3% (inactive)
9,O=C(Cc1ccc(-n2c(=O)c3sccc3n(Cc3ccc(F)cc3)c2=O)cc1)NCc1ccco1,69.5% (active)
10,CCN(c1ccccc1)S(=O)(=O)c1cccc(C(=O)O)c1,33.3% (inactive)
11,O=C(CC1Nc2ccccc2NC1=O)Nc1ccccc1 (centres undefined),6.5% (inactive)
12,O=C(OCCO)c1cc(Cl)c(C(=O)OCCO)cc1Cl,48.4% (inactive)
13,CCOc1ccccc1NC(=O)C1CCC(CNc2c(N3CCOCC3)c(=O)c2=O)CC1 (centres undefined),-30.1% (inactive)
14,COC(=O)c1cnn2c(C(F)(F)F)cc(-c3ccco3)nc12,-10.8% (inactive)
15,O=C(Nc1cccc(-c2nnc(-c3ccccc3)o2)c1)C1CCCO1 (centres undefined),27.5% (inactive)
16,CCOC(=O)CSc1nnc(CNc2ccc(F)cc2)o1,14.8% (inactive)
17,NS(=O)(=O)c1ccc(NS(=O)(=O)/C=C/c2ccccc2)cc1,47.3% (inactive)
18,CC1=C2C(=O)OC(c3ccoc3)C2(C)CCC1 (centres undefined),57.9% (active)
19,CCCc1nnc(NC(=O)CN2C(=O)c3ccccc3S2(=O)=O)s1,9.5% (inactive)
20,Cc1ccc(S(=O)(=O)N(C)CC(=O)NC2CCCC2)cc1,-30.3% (inactive)
21,O=C(c1c(Cl)nc2sccn12)N1CCCc2ccccc21,28.1% (inactive)
22,FC(F)(F)c1nc2ccccc2nc1N/N=C/c1ccc(Cl)cc1,21.3% (inactive)
23,CC(C)OCCCNc1nc2c(c(=O)n(Cc3ccccc3F)c(=O)n2C)n1C,22.3% (inactive)
24,COc1ccccc1N1CCN(C(=O)c2cn(-c3ccccc3)nc2-c2cccnc2)CC1,92% (active)
